Results as given in PubChem BioAssay (EPA / NIEHS).
Where “and” joins values, the source holds several entries; their conditions need not be identical. Equal values may be shown once. Calls of active or inactive are those of the source. How the source made its calls: active means hit-call score of the fitted dose curve at least 0.9, where 1 is the maximum; inactive means score below 0.9.

The compounds below were run on Monokine induced gamma interferon (MIG), CXCL9 (gene 4283) (assay: BSK_3C_MIG: BioMAP Diversity Plus: 3C Assay for Monokine induced gamma interferon (MIG) Biomarker Activity (AID 2283021;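 on AC50: MIG protein level measured by immunoassay in the treated endothelial cultures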)). Settings: primary human endothelial cells (HUVEC); actives raise or lower the signal.
Description: BSK_3C is a cell-based, multiplexed-readout assay that uses umbilical vein endothelium, a human vascular primary cell, with measurements taken at 24 hours after chemical dosing in a 96-well plate.BSK_3C_MIG is an assay component measured in the BSK_3C assay. It measures MIG antibody related to regulation of gene expression using ELISA technology.Data from the assay component BSK_3C_MIG was analyzed into 1 assay endpoint. This assay endpoint, BSK_3C_MIG, was analyzed with bidirectional fitting relative to DMSO as the negative control and baseline of activity. Using a type of binding reporter, gain or loss-of-signal activity can be used to understand changes in the signaling as they relate to the gene CXCL9. Furthermore, this assay endpoint can be referred to as a primary readout, because this assay has produced multiple assay endpoints where this one serves a signaling function. To generalize the intended target to other relatable targets, this assay endpoint is annotated to the cytokine intended target family, where the subfamily is chemotactic factor.
The levels of cell surface (or secreted, indicated by the prefix "s") biomarker endpoints were measured by ELISA. Overt cytotoxicity to cells in confluent adherent cultures (all systems other than the BT system) was assessed by measuring total protein levels using sulforhodamine B (SRB) staining in parallel cultures at the time of biomarker measurements, indicated as SRB endpoints. For proliferation assays for adherent cell types, individual cell types are cultured at sub-confluence and relative cell numbers quantified by SRB staining at time points optimized for each system (48 h: 3C and CASM3C systems; 72 h: BT and HDF3CGF systems; 96 h: SAg system). SRB was performed by staining cells with 0.1% SRB after fixation with 10% TCA and reading wells at 560 nm.Viability and proliferation of PBMC (T cells) was quantified by Alamar Blue reduction for the SAg and BT systems. For PBMC viability (referred to as PBMC Cytotoxicity within the assay endpoint names), cells were plated (75,000/well in a 96-well plate) and then chemical samples added for 1 h before addition of activators, SEB and TSST-1 (20 ng/mL final concentration each). Cells were incubated for 90 h. Then, Alamar Blue (20 uL/well) (Invitrogen, Cat DAL1100) was added for 6 h, and the plates were read with a fluorescence microplate reader at 546/580 nm (excitation/emission). For PBMC proliferation, cells were plated and activated as above but incubated for only 16 h prior to addition of Alamar Blue. Plates were read after 6 h.

SMILES | outcome | AC50
O=C(F)C1(F)C(F)(F)C(F)(F)C(F)(F)C(F)(F)C1(F)F | inactive | 
O=C(O)CCC(F)(F)C(F)(F)C(F)(F)F | inactive | 
Cc1cc(C)c(O)c(C(C)(C)C)c1 | inactive | 
NC(=O)C(F)(F)C(F)(F)C(F)(F)C(F)(F)C(N)=O | inactive | 
O=C(O)CCC(F)(F)C(F)(F)C(F)(F)C(F)(F)C(F)(F)C(F)(F)C(F)(F)F | inactive | 
CNS(=O)(=O)C(F)(F)C(F)(F)C(F)(F)C(F)(F)C(F)(F)C(F)(F)C(F)(F)C(F)(F)F | inactive | 
O=C(O)C(F)(F)C(F)(F)C(F)(F)OC(F)(F)F | inactive | 
O=C1C=CC(=O)N1c1ccc(Cc2ccc(N3C(=O)C=CC3=O)cc2)cc1 |  | 12 µM (active)
OCC(F)(F)C(F)(F)C(F)(F)C(F)(F)C(F)(F)C(F)(F)C(F)(F)C(F)(F)CO | inactive | 
NS(=O)(=O)C(F)(F)C(F)(F)C(F)(F)C(F)(F)C(F)(F)C(F)(F)F | inactive | 
O=S(=O)(OCC(F)(F)F)C(F)(F)C(F)(F)C(F)(F)C(F)(F)F | inactive | 
O=C=NCc1cccc(CN=C=O)c1 | inactive | 
CCN(CC)c1ccc(C=O)c(O)c1 | inactive | 
O=C(O)C(F)(F)OC(F)(F)C(F)(F)OC(F)(F)C(F)(F)OC(F)(F)F | inactive | 
Cc1ccc(S(=O)(=O)C(I)I)cc1 |  | 3.75 µM (active)
C=C(C)C(=O)OCC(F)(F)C(F)(F)C(F)(F)C(F)F | inactive | 
O=C(O)C(F)(F)C(F)(F)C(F)(F)C(=O)O | inactive | 
OCC(F)(F)C(F)(F)C(F)(F)CO | inactive | 
CC(C)CCCC(C)CCO (stereo not given) | inactive | 
FC(F)(F)C(F)(F)C(F)(F)CC1CO1 (stereo not given) | inactive | 

SMILES | outcome | AC50
OCC(O)CC(F)(F)C(F)(F)C(F)(F)C(F)(F)C(F)(F)C(F)(F)C(F)(F)C(F)(F)F (stereo not given) | inactive | 
OCCCCC(F)(F)C(F)(F)C(F)(F)C(F)(F)F | inactive | 
CCOC(=O)CC(=O)C(F)(F)C(F)(F)F | inactive | 
C=CC(=O)OCCC(F)(F)C(F)(F)C(F)(F)C(F)(F)F | inactive | 
O=S(=O)(O)CCC(F)(F)C(F)(F)C(F)(F)C(F)(F)C(F)(F)C(F)(F)C(F)(F)C(F)(F)F | inactive | 
C[C@]12CC[C@H]3C(=CCc4cc(O)ccc43)[C@@H]1CCC2=O | inactive | 
OCCCC(F)(F)C(F)(F)C(F)(F)C(F)(F)C(F)(F)C(F)(F)C(F)(F)C(F)(F)F |  | 50.9 µM (active) and 52.6 µM (active)
C=CC(=O)OCC(F)(F)C(F)(F)C(F)(F)C(F)(F)C(F)(F)C(F)(F)C(F)(F)C(F)F | inactive | 
C[Si](Cl)(Cl)CCC(F)(F)C(F)(F)C(F)(F)C(F)(F)C(F)(F)C(F)(F)F | inactive | 
NCC(F)(F)C(F)(F)C(F)(F)C(F)(F)C(F)(F)C(F)(F)F | inactive | 
NC(=O)C(F)(F)C(F)(F)C(F)(F)C(F)(F)C(F)(F)C(F)(F)C(F)(F)F | inactive | 
CC(C)(C)c1cc(CCC(=O)NCCCCCCNC(=O)CCc2cc(C(C)(C)C)c(O)c(C(C)(C)C)c2)cc(C(C)(C)C)c1O | inactive | 
NC(=O)C(F)(F)C(F)(F)C(F)(F)C(F)F | inactive | 
NC(=O)C(F)(F)C(F)(F)C(F)(F)F | inactive | 
Cc1cc(O)c(C(C)(C)C)cc1C(C)(C)C |  | 11.5 µM (active)
O=S(=O)(O)CCC(F)(F)C(F)(F)C(F)(F)C(F)(F)F | inactive | 
CCN=C1C=CC(=C(c2ccc(N(CC)CC)cc2)c2ccc(N(CC)CC)cc2)c2ccccc21 |  | 2.92 µM (active) and 3.32 µM (active)
FC(F)(F)C(F)(F)C(F)(F)C(F)(F)C(F)(F)C(F)(F)CC[Si](Cl)(Cl)Cl | inactive | 
C=CC(=O)OCC(F)(F)C(F)(F)C(F)(F)COC(=O)C=C |  | 24.7 µM (active) and 22.7 µM (active)
CCN(CC)c1ccc(N=Nc2ccccc2)cc1 | inactive | 
